Inconclusive results are not listed. Calls of active or inactive are those of the source. Calls come from the whole dose curve.
experiment: Natriuretic polypeptide receptor (hNpr1) antagonism - Pilot counterscreen GloSensor control cell line (AID 1347045); conditions: HEK293 cGMP GloSensor cells, SNP-stimulated luminescence, 20 min; series mostly up to 38.3 µM; activity change, negative = inhibition: at the top concentration
Experimental: F. Fan, B. F. Binkowski, B. L. Butler, P. F. Stecha, M. K. Lewis, K. V. Wood, Novel genetically encoded biosensors using firefly luciferase. ACS Chem Biol 3, 346-351 (2008).
PROTOCOL TABLE (as described by Inglese J, Shamu CE and Guy RK. 2007)
SEQUENCE No. (e.g., 1, 2, 3, etc.); […] (e.g., Cells, Incubation, Reagent, etc.); VALUE and DESCRIPTION.
1. Cells. Seed 1500 HEK293 cGMP-sensor cells per well in 4uL into Greiner 1536-well white/solid bottom high base, TC plates.
2. Incubation. Incubate plated cells at 37C in 5% CO2, 95% RH overnight.
3. Reagent. Add 1uL per well GloSensor reagent from Promega (2% final concentration) or CO2 independent media vehicle control to respective columns of Greiner 1536-well plates.
4. Incubation. Incubate plated cells at room temperature for 2 h, protect from light.
5. Compounds. Library compounds and DMSO vehicle control added at 23nL per well, transferred by Pin Tool.
6. Incubation. Incubate plated cells for 30 min. at room temperature, protect from light.
7. Detector. GloSensor baseline pre-read luminescence measured using CCD-based camera (Viewlux).
8. Compound. Add 1uL of sodium nitroprusside (SNP) to 50 uM final concentration to stimulate soluble guanylyl cyclase (GC) or CO2 independent media as vehicle control.
9. Incubation. Incubate treated cells at room temperature for 20 min., protect from light.
10. Detector. GloSensor post-SNP luminescence measured using CCD-based camera (Viewlux).
NOTES (numbers refer to Sequence numbers above; values are from representative experiments)
1. HEK293 cells expressing GIP/pGS-40F were grown to 85-95% confluence (48-72 h) in T175 culture flasks (CO2 independent media supplemented with 10% FBS, 1% Pen/Strep antibiotics, and 1 ug/mL puromycin). Trypsinize and harvest cells from T175 culture flasks and filter through 40 um cell strainer. Cells counted with Invitrogen Countess (30,000,000 - 50,000,000 cells/flask).
2. Cells incubated for 24 h. at 37C in 95% RH incubator with metal lid having gas-exchange holes.
3. Prepare GloSensor Reagent (Promega): Reconstitute GloSensor luciferase substrate by adding 8.2mL Hepes buffer to 250mg substrate, mix well, protect from light and stored at -80C. Prepare a fresh 12% GloSensor solution in CO2 independent supplemented plating media (see above). Mix well and store at ambient temperature, protected from light. 1uL 12% GloSensor Luciferase Reagent added (2% final concentration) to respective columns of 9 x 1536-well Greiner plate with BioRaptr, 1uL CO2 independent plating media added to respective columns as vehicle control with BioRaptr.
4. Cells incubated for 2 h. at ambient temperature, protected from light with metal lid having gas-exchange holes.
5. 23nL of LOPAC128 library compounds (7 plates) or DMSO vehicle control transferred to 9 Greiner white/solid bottom high base, TC plates in 7 interplate 1:5 titrations (see Yasgar, A. et al. 2008) with Pintool. Two of the 9 plates are DMSO-only in compound field at beginning and end of compound library-treated plates.
6. Cells incubated for 30-50 min. at ambient temperature protected from light with metal lid having gas-exchange holes.
7. Read GloSensor + Antagonist/Compound baseline Luminescence on the ViewLux [Exposure, 30 s; Gain, High; Speed, Slow; Binning, 2X]
8. SNP solution prepared at 500 mM (in H2O) stock concentration. From this a working dilution was prepared at 300 uM in CO2 Independent media. 1uL of 300 uM SNP (50 uM final concentration) or CO2 Independent media vehicle control dispensed into respective columns of 9 x Greiner 1536-well white/solid bottom, tissue culture plates with BioRaptr.
9. Cells incubated for 20 min. at ambient temperature, protected from light with metal lid having gas-exchange holes.
10. Read final luminescence on the ViewLux. [Exposure, 30 s; Gain, High; Speed, Slow; Binning, 2X.]
[…]
% is set by controls: 0 for no effect and ±100 for the full control effect; potency is the fitted concentration of half-maximal effect.

SMILES | activity change, negative = inhibition | Potency
CC(=O)N[C@@H](CS)C(=O)O | 10.1% (inactive) | –
CCCNC(=O)NS(=O)(=O)c1ccc(Cl)cc1 | -4.09% (inactive) | –
CCCCCN(C)CCC(O)(P(=O)(O)O)P(=O)(O)O | 5.18% (inactive) | –
CCn1cc(C(=O)O)c(=O)c2ccc(C)nc21 | -2.64% (inactive) | –
CC(=O)c1ccc(S(=O)(=O)NC(=O)NC2CCCCC2)cc1 | 15.1% (inactive) | –
CCN(CC)CCNC(=O)c1ccc(N)cc1 | 2.86% (inactive) | –
NCCS | 1.15% (inactive) | –
O=C1NC(=O)C(c2ccccc2)(c2ccccc2)N1 | – | inactive
O=C(O)CCc1nc(-c2ccccc2)c(-c2ccccc2)o1 | 6.12% (inactive) | –
CCN1CCC[C@H]1CNC(=O)c1cc(S(N)(=O)=O)ccc1OC | 5.88% (inactive) | –
CC1(C)CCC2=C(O1)c1ccccc1C(=O)C2=O | – | 14.7 µM (active)
Clc1ccc(Cn2c(CN3CCCC3)nc3ccccc32)cc1 | 18.2% (inactive) | –
COc1ccc(Cc2nccc3cc(OC)c(OC)cc23)cc1OC | -96.7% (inactive) | –
O=c1c(-c2ccc(O)cc2)coc2cc(O)ccc12 | -11.5% (inactive) | –
O=C(NCCN1CCOCC1)c1ccc(Cl)cc1 | -9.19% (inactive) | –
CC1=C(/C=C/C(C)=C/C=C/C(C)=C/C(=O)Nc2ccc(O)cc2)C(C)(C)CCC1 | -11.2% (inactive) | –
C[N+](C)(C)CCCCCC[N+](C)(C)C | – | inactive
CN(C)CCC(c1ccccc1)c1ccccn1 (stereo not drawn) | -4.75% (inactive) | –
CC(C)NCC(O)COc1cccc2[nH]ccc12 (stereo not drawn) | 2.32% (inactive) | –
CCN(CC)CCOC(=O)c1ccc(N)cc1 | 6.17% (inactive) | –
CCN(CC)C(=O)c1ccc(O)c(OC)c1 | 0.74% (inactive) | –
COc1ccccc1N1CCN(CCCNc2cc(=O)n(C)c(=O)n2C)CC1 | -12.8% (inactive) | –
O=C1NCC2(CCN(CCc3ccccc3)CC2)O1 | -1.18% (inactive) | –

Source: PubChem BioAssay (NCATS)
